Measured values as given in PubChem BioAssay (NCATS).
Records with an inconclusive call do not appear. Entries that show only a call come without a potency. Active and inactive are the calls of the source. Unless noted, calls follow the shape of the dose curve; as a rule, active = well fitted curve in the direction sought with a large enough effect; inconclusive = small, poorly fitted or top-dose-only effect, or another doubt; inactive = no such curve, though single readings can be large; an effect the other way counts as inactive or inconclusive.

Legend:
[1] = AP1 Signaling Pathway (AID 357; active = well fitted curve in either direction with a large enough effect, not every such curve was filed as active)
How it was run: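 ME-180 cells with beta-lactamase reporter under AP-1 response element, stimulated with EC50 EGF; compounds tested in titration series, 5 h at 37 °C. CCF4 substrate added 2.5 h at room temperature; 460/530 nm emission ratio gave %activity and AC50.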

[2] = NFAT Signaling Pathway (AID 444; active = well fitted curve in either direction with a large enough effect, not every such curve was filed as active;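 also: carbachol stimulus at about its EC50 of 1 µM final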); settings: Jurkat NFAT-bla M1, carbachol, beta-lactamase ratio, 5 h; at 17.2 µM (top of the series) unless noted
How it was run: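 Jurkat cells with NFAT-driven β-lactamase reporter and co-expressed M1 receptor, stimulated with carbachol (final 1 uM, ~EC50), compound titration, 5 h at 37 °C. CCF4 loaded 1 h at RT; 460/530 nm ratio gave %activity and AC50.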

[3] = Stat Signaling Pathway (AID 446; active = well fitted curve in either direction with a large enough effect, not every such curve was filed as active;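 also: ME-180 cervical cancer cells given 40 pM IL-6 alongside compound; SIE-controlled beta-lactamase reporter measured as 460/530 nm FRET emission ratio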)
How it was run: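 FRET read-out (405 nm excitation, 460/530 nm emission) of a beta-lactamase reporter under a STAT-inducible element in ME-180 cervical carcinoma cells. Cells with compound receive 40 pM IL-6 for 5 h. Values are normalised to AC90 stimulation and AC90 JAK-inhibitor controls.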

[4] = molecular target: Glucocorticoid receptor (Homo sapiens) (UniProt P04150); experiment: GR-GFP Redistribution (AID 450;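 active = compounds whose dose series gives a full or clear partial fitted curve of increased nuclear translocation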; also: potency is read from the fitted curve at half-maximal effect); settings: U2OS GR-GFP nuclear translocation, laser cytometry, 2 h
[5] = molecular target: Glucocorticoid receptor (Homo sapiens) (UniProt P04150); experiment: GR-EFC Redistribution (AID 451; calls by dose curve; also: potency is read from the fitted curve at half-maximal effect); settings: CHO-K1 GR-EFC translocation, beta-gal luminescence, 2 h
How it was run: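 CHO-K1 cells expressing nuclear EA and GR-ED fragments of b-gal; compounds titrated up to 46 uM final, 2 h at 37 C. GR nuclear translocation read as complemented b-gal luminescence after 1 h RT detection.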

[6] = molecular target: Mitogen-activated protein kinase 10 (Mus musculus) (UniProt Q61831); experiment: JNK3 AlphaScreen Assay (AID 530; active = well fitted curve in either direction with a large enough effect, not every such curve was filed as active;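 also: kinase came from lysate of stimulated human HepG2 cells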; also: potency is read from the fitted curve at half-maximal effect;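 as to activity change, negative = inhibition: signal reports phosphorylation of biotinylated GST-cJun 1-79 at Ser73 with 10 µM ATP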)
How it was run: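 Activity was read by AlphaScreen after JNK3-containing HepG2 lysate (cytokine pre-activated) phosphorylated biotinylated GST-cJun with 10 uM ATP at room temperature. Phospho-Ser73 cJun antibody with Protein-A acceptor beads provided detection.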

[7] = molecular target: 3',5'-cyclic-AMP phosphodiesterase 4B (Homo sapiens) (UniProt Q07343); experiment: qHTS Assay for Inhibitors of PDE-IV (AID 607; active = well fitted activation curve with a large enough effect in the main read-out, with a control signal flat, not every such curve was filed as active)
How it was run: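 Cell-based read-out of cAMP via a modified cyclic nucleotide-gated channel and membrane potential dye (535/590 nm) in HEK293 cells expressing PDE4 endogenously. Compounds tested up to 22.9 uM final; 100 uM RO 20-1724 reference.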

[8] = qHTS Assay for Lipid Storage Modulators (AID 1519; calls by dose curve); settings: Drosophila S3 cells, BODIPY lipid droplet/cell ratio, laser cytometry, cells loaded with oleic acid; for activity change, negative = inhibition: at 25.7 µM (top of the series)
How it was run: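 Cells seeded at 5,000 per well were treated with compounds over a concentration series and loaded with oleic acid (400 uM, as added). Lipid droplet fluorescence (488 nm excitation, 500-530 nm channel) was read by laser-scanning cytometry and normalized to 20 uM Triacsin C.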

[9] = molecular target: ATP-dependent 6-phosphofructokinase (Trypanosoma brucei brucei) (UniProt O15648); experiment: qHTS Assay to Find Inhibitors of T. brucei phosphofructokinase: hit validation (AID 492961)
How it was run: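 Luminescence from ADP-Glo reports ADP generated as T. brucei PFK (1.25 nM) phosphorylates 0.5 mM fructose-6-phosphate using 0.1 mM ATP. Reactions ran 45 min at room temperature, pH 8.0.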

[10] = molecular target: Ubiquitin carboxyl-terminal hydrolase 1 (Homo sapiens) (UniProt O94782); experiment: Inhibitors of USP1/UAF1: Pilot qHTS (AID 504865);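 also: rhodamine fluorescence freed from ubiquitin-rhodamine substrate followed over time; top concentration of the series differs between compounds; nearly all actives have a fitted effect of over 35% in size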
How it was run: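 Deubiquitinase activity followed as kinetic rhodamine fluorescence release from 150 nM Ub-Rho. 1 nM USP1/UAF1 with compound, after 15 min room-temperature preincubation, in HEPES pH 7.8 buffer containing TCEP, EDTA, BSA and Tween-20.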

[11] = molecular target: Luciferin 4-monooxygenase (Photinus pyralis) (UniProt P08659); experiment: Biochemical firefly luciferase enzyme assay for NPC (AID 624030);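 also: purified P. pyralis luciferase at 10 nM with luciferin and ATP substrate; nearly all actives have a fitted effect of over 70% in size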
How it was run: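 Purified P. pyralis luciferase at 10 nM in 50 mM Tris Acetate (final), luminescence read within 5 minutes of enzyme addition to compounds. Activity normalised to PTC124 versus DMSO; concentration-response curves classed by r2, magnitude and activity.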

[12] = S16 Schwann cell PMP22 intronic element firefly luciferase assay (AID 624032); also: nearly all actives have a fitted effect of over 30% in size
How it was run: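 Rat S16 Schwann cells stably carrying firefly luciferase driven by a PMP22 intronic element, in 10% FBS, treated 24 h at 37 C. ONE-Glo luminescence normalized to PTC124 control and DMSO (0%); curves classed by r2, magnitude and activity.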

[13] = qHTS profiling for inhibitors of Plasmodium falciparum proliferation (AID 504749); also: potency is read from the fitted curve at half-maximal effect; as to all read-outs here: nearly all actives have a fitted effect of over 60% in size; settings: P. falciparum in erythrocytes, SYBR Green DNA, 72 h; for activity, negative = inhibition: at 12.8 µM (top of the series)
How it was run: (§1)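 Each compound contacts P. falciparum-infected red blood cells for 72 h at 37 C; lysis buffer (Tris, EDTA, saponin, Triton X, SYBR Green I) is added and fluorescence measured next morning; values normalized to controls.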

AS120 = experiment: as above; settings: P. falciparum in erythrocytes, SYBR Green DNA, 72 h; series mostly up to 12.8 µM
How it was run: as §1

C2A = experiment: as above; settings: P. falciparum in erythrocytes, SYBR Green DNA, 72 h; series mostly up to 12.8 µM
How it was run: as §1

CP238 = experiment: as above; settings: P. falciparum in erythrocytes, SYBR Green DNA, 72 h; series mostly up to 12.8 µM
How it was run: as §1

CP250 = experiment: as above; settings: P. falciparum in erythrocytes, SYBR Green DNA, 72 h; series mostly up to 12.8 µM
How it was run: as §1

CP252 = experiment: as above; settings: P. falciparum in erythrocytes, SYBR Green DNA, 72 h; series mostly up to 12.8 µM
How it was run: as §1

HB3 = experiment: as above; settings: P. falciparum in erythrocytes, SYBR Green DNA, 72 h; series mostly up to 12.8 µM
How it was run: as §1

SC27B = experiment: as above; settings: P. falciparum in erythrocytes, SYBR Green DNA, 72 h; series mostly up to 12.8 µM
How it was run: as §1

[14] = measured here: cell count channel max response
[15] = measured here: lipid channel max response

3',5'-cyclic-AMP phosphodiesterase 4B (Homo sapiens), sequence (Q07343 whole entry, looked up): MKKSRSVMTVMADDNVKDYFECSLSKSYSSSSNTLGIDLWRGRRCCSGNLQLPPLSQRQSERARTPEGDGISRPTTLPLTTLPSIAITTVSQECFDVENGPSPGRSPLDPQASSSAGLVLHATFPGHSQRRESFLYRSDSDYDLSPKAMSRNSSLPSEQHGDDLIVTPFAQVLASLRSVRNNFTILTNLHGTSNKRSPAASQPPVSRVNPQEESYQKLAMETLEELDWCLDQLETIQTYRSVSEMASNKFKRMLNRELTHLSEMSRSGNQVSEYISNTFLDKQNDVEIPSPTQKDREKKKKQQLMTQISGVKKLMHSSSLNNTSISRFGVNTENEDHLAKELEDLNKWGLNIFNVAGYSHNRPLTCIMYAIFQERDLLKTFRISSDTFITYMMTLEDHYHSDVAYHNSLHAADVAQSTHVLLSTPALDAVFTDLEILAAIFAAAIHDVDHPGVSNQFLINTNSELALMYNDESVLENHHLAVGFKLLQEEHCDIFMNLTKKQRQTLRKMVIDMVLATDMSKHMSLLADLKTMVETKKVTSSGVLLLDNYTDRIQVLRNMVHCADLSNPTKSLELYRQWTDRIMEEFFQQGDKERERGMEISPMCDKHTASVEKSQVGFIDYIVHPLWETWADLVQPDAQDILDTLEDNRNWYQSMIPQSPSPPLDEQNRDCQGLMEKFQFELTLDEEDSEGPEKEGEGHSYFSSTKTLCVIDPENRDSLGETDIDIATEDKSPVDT
Luciferin 4-monooxygenase (Photinus pyralis), sequence (P08659 whole entry, looked up): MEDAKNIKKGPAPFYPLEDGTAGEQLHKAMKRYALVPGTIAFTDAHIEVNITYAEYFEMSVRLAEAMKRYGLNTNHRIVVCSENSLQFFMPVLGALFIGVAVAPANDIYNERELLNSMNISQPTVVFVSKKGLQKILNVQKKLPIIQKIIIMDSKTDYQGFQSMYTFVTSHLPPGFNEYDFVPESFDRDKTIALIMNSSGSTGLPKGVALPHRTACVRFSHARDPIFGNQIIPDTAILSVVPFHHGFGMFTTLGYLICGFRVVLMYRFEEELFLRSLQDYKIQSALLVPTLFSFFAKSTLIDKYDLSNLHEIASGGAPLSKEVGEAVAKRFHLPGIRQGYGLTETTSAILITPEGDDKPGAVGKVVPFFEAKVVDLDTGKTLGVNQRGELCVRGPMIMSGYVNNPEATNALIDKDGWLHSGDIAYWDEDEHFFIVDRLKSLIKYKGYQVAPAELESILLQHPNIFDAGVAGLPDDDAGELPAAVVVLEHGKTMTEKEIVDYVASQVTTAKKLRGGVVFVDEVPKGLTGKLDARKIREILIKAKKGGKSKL
Ubiquitin carboxyl-terminal hydrolase 1 (Homo sapiens), sequence (O94782 whole entry, looked up): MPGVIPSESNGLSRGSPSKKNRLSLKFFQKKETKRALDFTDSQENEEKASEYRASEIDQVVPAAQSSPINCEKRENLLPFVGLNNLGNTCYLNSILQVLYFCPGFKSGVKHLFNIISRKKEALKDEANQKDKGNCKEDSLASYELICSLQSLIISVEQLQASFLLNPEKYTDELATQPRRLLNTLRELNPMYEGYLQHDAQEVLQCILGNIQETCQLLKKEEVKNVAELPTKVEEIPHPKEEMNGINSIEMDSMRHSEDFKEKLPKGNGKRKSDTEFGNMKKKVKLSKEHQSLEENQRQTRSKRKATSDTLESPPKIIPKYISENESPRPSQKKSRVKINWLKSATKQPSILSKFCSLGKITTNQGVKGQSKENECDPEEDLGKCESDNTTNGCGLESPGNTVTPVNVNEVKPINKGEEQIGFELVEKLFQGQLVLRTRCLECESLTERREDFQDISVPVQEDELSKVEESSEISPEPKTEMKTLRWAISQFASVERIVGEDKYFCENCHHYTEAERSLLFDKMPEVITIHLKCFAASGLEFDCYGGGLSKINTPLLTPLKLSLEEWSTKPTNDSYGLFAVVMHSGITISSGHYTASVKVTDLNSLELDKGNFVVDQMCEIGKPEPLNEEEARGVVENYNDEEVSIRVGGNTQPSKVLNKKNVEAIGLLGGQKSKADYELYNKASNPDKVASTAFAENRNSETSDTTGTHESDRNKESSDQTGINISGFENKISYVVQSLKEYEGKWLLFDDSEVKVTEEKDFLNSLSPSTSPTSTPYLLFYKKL
ATP-dependent 6-phosphofructokinase (Trypanosoma brucei brucei), sequence (O15648 whole entry, looked up): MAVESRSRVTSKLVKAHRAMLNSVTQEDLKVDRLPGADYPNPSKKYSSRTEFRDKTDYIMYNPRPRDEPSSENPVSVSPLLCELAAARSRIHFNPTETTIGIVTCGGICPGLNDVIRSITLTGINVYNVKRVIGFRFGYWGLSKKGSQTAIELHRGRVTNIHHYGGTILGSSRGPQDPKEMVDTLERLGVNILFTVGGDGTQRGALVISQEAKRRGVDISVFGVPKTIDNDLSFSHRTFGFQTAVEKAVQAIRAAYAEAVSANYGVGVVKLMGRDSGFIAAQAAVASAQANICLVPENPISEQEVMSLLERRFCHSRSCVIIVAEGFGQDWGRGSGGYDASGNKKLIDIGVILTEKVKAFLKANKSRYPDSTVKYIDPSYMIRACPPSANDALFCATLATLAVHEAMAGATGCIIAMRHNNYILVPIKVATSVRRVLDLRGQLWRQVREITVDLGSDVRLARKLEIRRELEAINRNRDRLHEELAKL
Glucocorticoid receptor (Homo sapiens), sequence (P04150 whole entry, looked up, the tested form may be a part): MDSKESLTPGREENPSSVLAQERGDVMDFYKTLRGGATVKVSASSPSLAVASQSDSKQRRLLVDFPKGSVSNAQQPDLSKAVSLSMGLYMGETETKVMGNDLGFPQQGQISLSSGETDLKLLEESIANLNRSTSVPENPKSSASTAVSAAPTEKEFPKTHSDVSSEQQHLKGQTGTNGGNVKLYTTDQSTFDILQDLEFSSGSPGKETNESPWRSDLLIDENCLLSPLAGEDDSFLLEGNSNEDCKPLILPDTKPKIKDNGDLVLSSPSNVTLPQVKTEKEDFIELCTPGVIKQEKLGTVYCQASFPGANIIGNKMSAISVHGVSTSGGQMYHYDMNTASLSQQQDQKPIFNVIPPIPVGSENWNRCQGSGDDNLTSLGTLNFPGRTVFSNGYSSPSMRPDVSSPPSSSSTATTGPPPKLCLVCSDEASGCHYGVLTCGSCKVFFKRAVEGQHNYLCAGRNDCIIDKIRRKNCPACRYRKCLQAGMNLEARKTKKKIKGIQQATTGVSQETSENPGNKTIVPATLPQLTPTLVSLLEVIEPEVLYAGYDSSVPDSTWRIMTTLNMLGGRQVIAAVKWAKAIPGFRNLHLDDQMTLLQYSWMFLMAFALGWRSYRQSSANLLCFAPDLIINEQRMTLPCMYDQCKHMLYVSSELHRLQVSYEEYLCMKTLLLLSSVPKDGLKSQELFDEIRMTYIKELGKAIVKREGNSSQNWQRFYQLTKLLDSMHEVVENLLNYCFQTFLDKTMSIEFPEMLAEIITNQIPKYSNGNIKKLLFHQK

Question: For `C[C@H]1CS(=O)(=O)CCN1/N=C\c1ccc([N+](=O)[O-])o1`, which outcome [1] is on record?
Answer: inactive

Question: What about the activity change, negative = inhibition [2] of the same compound?
Answer: 1.33% (inactive)

Question: What about the outcome [3] of the same compound?
Answer: inactive

Question: And the Potency [4]?
Answer: > 20.6 µM (inactive)

Question: What about the Potency [5] of the same compound?
Answer: > 20.6 µM (inactive)

Question: What about the Potency [6] of the same compound?
Answer: inactive

Question: What about the outcome [7] of the same compound?
Answer: inactive

Question: And the activity change, negative = inhibition [8]?
Answer: -3.89% (inactive)

Question: And the max response [8, 14]?
Answer: -15.4%

Question: And the max response [8, 15]?
Answer: -17.6%

Question: What about the outcome [9] of the same compound?
Answer: inactive

Question: And the Potency [10]?
Answer: inactive

Question: And the Potency [11]?
Answer: inactive

Question: And the Potency [12]?
Answer: inactive

Question: What about the activity, negative = inhibition ([13]; parasite line A) of the same compound?
Answer: -17.9% (inactive)

Question: What about the activity, negative = inhibition ([13]; parasite line B) of the same compound?
Answer: -12.5% (inactive)

Question: And the Potency (AS120)?
Answer: inactive

Question: What about the Potency (C2A) of the same compound?
Answer: inactive

Question: And the Potency (CP238)?
Answer: inactive

Question: And the Potency (CP250)?
Answer: inactive

Question: What about the Potency (CP252) of the same compound?
Answer: inactive

Question: What about the Potency (HB3) of the same compound?
Answer: inactive

Question: What about the Potency (SC27B) of the same compound?
Answer: inactive

Question: Which results are given for `O=C(O)CCCC[C@H]1SC[C@H]2NC(=O)N[C@@H]21`?
Answer: outcome [1]: inactive; activity change, negative = inhibition [2]: 2.95% (inactive); outcome [3]: inactive; Potency [4]: > 20.6 µM (inactive); Potency [5]: > 20.6 µM (inactive); Potency [6]: 0.00126 µM (active); outcome [7]: inactive; activity change, negative = inhibition [8]: -3.62% (inactive); max response [8, 14]: 5.29%; max response [8, 15]: 0.0876%; Potency [10]: inactive

Question: Which outcome [1] does the source give for `CC(C)(C)NC[C@@H](O)COc1ccccc1C1CCCC1` here?
Answer: inactive

Question: What about the activity change, negative = inhibition [2] of the same compound?
Answer: -6.56% (inactive)

Question: And the outcome [3]?
Answer: inactive

Question: What about the Potency [4] of the same compound?
Answer: 4.85 µM (active)

Question: And the Potency [5]?
Answer: > 20.6 µM (inactive)

Question: And the Potency [6]?
Answer: inactive

Question: And the activity change, negative = inhibition [8]?
Answer: 1.2% (inactive)

Question: What about the max response [8, 14] of the same compound?
Answer: -14.9%

Question: And the max response [8, 15]?
Answer: -12.5%

Question: What about the outcome [9] of the same compound?
Answer: inactive

Question: And the Potency [10]?
Answer: inactive

Question: And the Potency [11]?
Answer: inactive

Question: And the Potency ([13]; parasite line B)?
Answer: 3.16 µM (active)

Question: What about the Potency (AS120) of the same compound?
Answer: 3.98 µM (active)

Question: And the Potency (CP238)?
Answer: 3.16 µM (active)

Question: What about the Potency (CP252) of the same compound?
Answer: 3.16 µM (active)

Question: What about the Potency (HB3) of the same compound?
Answer: 3.16 µM (active)

Question: What about the Potency (SC27B) of the same compound?
Answer: 3.55 µM (active)

Question: With `NC[C@@H]1O[C@H](O[C@@H]2[C@H](O[C@@H]3O[C@H](CO)[C@@H](O)[C@@H]3O)[C@@H](O)[C@@H](N)C[C@H]2N)[C@@H](N)[C@H](O)[C@@H]1O` as the compound, how does the outcome [1] read?
Answer: inactive

Question: And the activity change, negative = inhibition [2]?
Answer: -8.79% (inactive)

Question: What about the outcome [3] of the same compound?
Answer: inactive

Question: What about the Potency [4] of the same compound?
Answer: > 20.6 µM (inactive)

Question: What about the Potency [5] of the same compound?
Answer: > 20.6 µM (inactive)

Question: What about the Potency [6] of the same compound?
Answer: inactive

Question: What about the outcome [7] of the same compound?
Answer: inactive

Question: And the activity change, negative = inhibition [8]?
Answer: -2.12% (inactive)

Question: And the max response [8, 14]?
Answer: -8.12%

Question: What about the max response [8, 15] of the same compound?
Answer: -11.1%

Question: And the outcome [9]?
Answer: inactive

Question: And the Potency [10]?
Answer: inactive

Question: What about the Potency [11] of the same compound?
Answer: inactive

Question: What about the Potency [12] of the same compound?
Answer: inactive

Question: And the activity, negative = inhibition ([13]; parasite line A)?
Answer: -3.69% (inactive)

Question: And the activity, negative = inhibition ([13]; parasite line B)?
Answer: 2.48% (inactive)

Question: And the Potency (AS120)?
Answer: inactive

Question: What about the Potency (C2A) of the same compound?
Answer: inactive

Question: What about the Potency (CP238) of the same compound?
Answer: inactive

Question: What about the Potency (CP250) of the same compound?
Answer: inactive

Question: What about the Potency (CP252) of the same compound?
Answer: inactive

Question: What about the Potency (HB3) of the same compound?
Answer: inactive

Question: What about the Potency (SC27B) of the same compound?
Answer: inactive

Question: Which results are given for `C=C1c2c(Cl)ccc(O)c2C(O)=C2C(=O)[C@@]3(O)C(O)=C(C(N)=O)C(=O)[C@@H](N(C)C)[C@@H]3[C@@H](O)[C@H]12`?
Answer: outcome [1]: inactive; activity change, negative = inhibition [2]: -26.3% (inactive); outcome [3]: inactive; Potency [4]: > 20.6 µM (inactive); Potency [5]: > 20.6 µM (inactive); Potency [6]: inactive; outcome [7]: inactive; activity change, negative = inhibition [8]: 1.11% (inactive); max response [8, 14]: -8.18%; max response [8, 15]: -8.74%; outcome [9]: inactive; Potency [11]: inactive; Potency [12]: inactive; Potency (AS120): inactive; Potency (CP238): inactive; Potency (CP250): inactive; Potency (CP252): inactive
